PMC4336329 (PLoS ONE, 2015)
Hit rate of the full screen: of about 310,000 compounds, about 2,200 (0.71%) showed an effect of 50% or more. The effect is printed as a negative number. The sample as a whole holds a higher share of strong results than the screen did.

molecular target: human ether-à-go-go-related gene (hERG) potassium channel (human, UniProt Q12809); test: primary screen, population patch clamp on CHO cells stably expressing hERG; higher = less effect of the substance
Sequence (Q12809 whole entry, looked up): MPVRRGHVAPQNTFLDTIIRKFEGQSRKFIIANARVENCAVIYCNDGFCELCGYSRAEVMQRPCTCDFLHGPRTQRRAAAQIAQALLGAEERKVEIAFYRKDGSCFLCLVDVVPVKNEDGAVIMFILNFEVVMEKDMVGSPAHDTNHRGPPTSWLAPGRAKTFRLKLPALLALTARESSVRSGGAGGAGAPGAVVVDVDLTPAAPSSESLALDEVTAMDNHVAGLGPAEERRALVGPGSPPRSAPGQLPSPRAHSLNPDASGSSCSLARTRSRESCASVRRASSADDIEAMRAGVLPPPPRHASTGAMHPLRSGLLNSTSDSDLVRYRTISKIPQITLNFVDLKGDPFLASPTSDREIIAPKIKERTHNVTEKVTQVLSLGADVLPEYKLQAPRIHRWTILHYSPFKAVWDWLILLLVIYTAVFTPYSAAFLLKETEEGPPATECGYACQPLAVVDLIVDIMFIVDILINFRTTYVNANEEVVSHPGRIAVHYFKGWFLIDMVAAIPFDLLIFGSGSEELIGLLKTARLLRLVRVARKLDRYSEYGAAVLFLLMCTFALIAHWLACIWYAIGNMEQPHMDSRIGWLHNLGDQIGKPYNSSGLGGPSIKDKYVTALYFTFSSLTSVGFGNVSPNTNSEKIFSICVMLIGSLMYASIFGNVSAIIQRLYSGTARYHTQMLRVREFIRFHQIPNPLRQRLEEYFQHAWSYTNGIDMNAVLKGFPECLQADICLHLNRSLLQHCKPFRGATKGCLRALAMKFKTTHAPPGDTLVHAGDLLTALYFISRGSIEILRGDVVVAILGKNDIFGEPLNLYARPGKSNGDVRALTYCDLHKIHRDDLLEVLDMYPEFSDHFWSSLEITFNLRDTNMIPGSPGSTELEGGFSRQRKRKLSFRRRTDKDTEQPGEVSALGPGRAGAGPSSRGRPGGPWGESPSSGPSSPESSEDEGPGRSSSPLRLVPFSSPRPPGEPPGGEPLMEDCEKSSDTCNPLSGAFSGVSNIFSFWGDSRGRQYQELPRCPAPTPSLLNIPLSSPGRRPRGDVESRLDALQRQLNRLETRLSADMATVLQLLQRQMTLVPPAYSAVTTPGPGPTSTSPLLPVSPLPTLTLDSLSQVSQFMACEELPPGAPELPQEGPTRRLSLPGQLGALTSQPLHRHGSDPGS

Compound | hERG current change (%, negative = inhibition) at 1uM [%]
O=C(CN1CCC(NC(=O)c2cccc(F)c2)CC1)Nc1ccc(Br)cc1 | -53.9
COc1ccc(C(=O)C2CCCN(Cc3cnc(C)s3)C2)cc1OC (stereo not drawn) | 2.68
O=C1CC2(CCN(C(=O)COc3ccc(F)cc3)CC2)Oc2ccccc21 | -17
CCOC(=O)C1(CCOc2ccccc2)CCN(Cc2ccc(-n3cccn3)cc2)CC1 | -37.8
Cc1ccc(NC(=O)CN(c2ccc(Cl)cc2)S(=O)(=O)c2cc([N+](=O)[O-])ccc2Cl)cc1 | 7.07
COc1ccc(CN2CCN(c3ccccn3)CC2)c(OC)c1C.O=C(O)C(=O)O | 5.42
COc1ccccc1OCC(O)Cn1c(=N)n(Cc2ccccc2)c2ccccc21.Cl (stereo not drawn) | -39.6
CCC(C)n1c(=N)c(C#N)cc2c(=O)n3cc(C)ccc3nc21 (stereo not drawn) | -22
Cc1cccn2c(=O)c3cc(C(=O)NCC4CCCO4)c(=N)n(CC4CCCO4)c3nc12 (stereo not drawn) | -84.8
Brc1ccc(C=Nc2ccc(Nc3ccccc3)cc2)s1 | 14.7
N#Cc1ccccc1OCCCNC1CCCC1.O=C(O)C(=O)O | 2.23
CCCCCCCCCCCCCCCC[n+]1cccc2ccccc21.[I-] | -23
Cn1cccc1C(=O)NC1CCCCC1 | 5.24
Cc1nc2nc(N)nn2c(C)c1C/C=C/c1ccccc1 | 2.83
Cc1cc(N2CCN(c3ccc(F)cc3)CC2)n2ncnc2n1 | -14.8
CCOC(=O)c1c(NCc2ccccc2)n[nH]c1C | 4.96
O=C1CC(c2ccc(S(=O)(=O)NC3CC3)cc2)CN1 (stereo not drawn) | 2.43
Cc1ccccc1Cn1c(=O)n(CCC(=O)NCc2ccc3c(c2)OCO3)c(=O)c2ccccc21 | 16.7
O=C(COc1ccc(-n2cnnn2)cc1)N1CCN(c2ccc(F)cc2)CC1 | -60.3
CCOc1cccc(NC(=O)C2CC(=O)N(C)C(=Nc3cccc(F)c3)S2)c1 (stereo not drawn) | 9.17
c1ccc2c(N3CCCC3)nc(-c3ccncc3)nc2c1 | 1.09
Cc1ccc(NC(=O)c2cc(C)on2)cc1 | 6.42
CSc1ccccc1C(=O)N1CCC2(CC1)CC(=O)c1ccccc1O2 | -27.2

Compound | hERG current change (%, negative = inhibition) at 1uM [%]
O=C(N/C(=C\c1cccs1)C(=O)N1CCOCC1)c1cccs1 | 6.69
CCOS(=O)(=O)[O-].CC[n+]1c(/C=C/Nc2ccccc2)oc2ccc(OC)cc21 | -68.8
Cc1ccc(-c2csc(N(CCCN3CCOCC3)C(=O)c3ccco3)n2)cc1.Cl | -4.11
COc1cc2c(cc1OC)C(COc1ccccc1OC)N(C(=O)C(C)(C)C)CC2 (stereo not drawn) | 5.43
COC(=O)Nc1ccc(S(=O)(=O)N2CCCC(C(=O)N3CCN(C)CC3)C2)cc1 (stereo not drawn) | 7.31
CCCC(=O)N1CCCC(C(=O)c2cccc(OC(C)C)c2)C1 (stereo not drawn) | 9.81
COc1ccc2c(c1)c(C(=O)C(C)N1CCCCC1)c(C)n2C (stereo not drawn) | 16.9
OCC1(Cc2ccc(F)cc2F)CCCN(Cc2ccc(Cl)cc2)C1 (stereo not drawn) | -15
CCOc1ccc(NC(=O)CCN2CCN(c3ccccc3)CC2)cc1 | 3.48
Cn1c2ccccc2c2c(C(=O)NCc3ccco3)cn(C3CCCCC3)c(=O)c21 | 7.44
Cl.Nc1nc(-c2ccc3c(c2)OCCO3)cs1 | 14.3
Cc1ccc(C(=O)NCCCN2CCN(CCCNC(=O)c3ccc(C)cc3)CC2)cc1 | -36.5
CC(=O)c1ccc(-c2ccc(C(=O)NC3CC(C)(C)NC(C)(C)C3)o2)cc1 | -71.1
Cc1ccccc1NCc1ccc(O)c2ncccc12 | 8.46
CSc1ccc(NC(=O)NCCCN2CCC(Cc3ccccc3)CC2)cc1 | -76
O=C(CCCSc1nc2ccccc2[nH]1)N1CCN(c2ccc([N+](=O)[O-])cc2)CC1 | -86.9
N#Cc1ccccc1NC(=O)C1SC(=Nc2ccccc2)C(C(=O)Nc2ccc(Cl)cc2)=C1N (stereo not drawn) | 6.56
O=C(O)C(=O)O.OC(COCc1ccco1)CN1CCN(c2ccccc2)CC1 (stereo not drawn) | 3.71
CC/C(=N/Nc1ccccc1)c1cnnc(-c2ccccc2)n1 | 0.406
O=C(COc1ccccc1)NC1CCN(Cc2ccccc2)CC1 | -8.39
O=C(N/C(=C/c1cccnc1)C(=O)N1CCCCCC1)c1ccccc1 | 6.71
CC1CN(C)C(C)C/C1=N\Oc1ccc([N+](=O)[O-])cc1.Cl (stereo not drawn) | -84.5
